Screens (PubChem)
Most compounds without a hit are left out; they make up all but 3.9% or so of the library.
BoNT-A LC inh2 = BoNT/A light chain protease inhibitors, primary screen, biochemical, flow cytometry, MLPCN library | inhibition, % at 10 µM | Botulinum neurotoxin type A light chain protease (Clostridium botulinum A str. ATCC 3502) | AID 588499, 2011 | multiplex microsphere protease substrate cleavage | 0.17% of 360,000 active; note: plate controls were buffer without enzyme for full effect and enzyme alone for no effect
BoNT F protease = BoNT/F light chain protease inhibitors, primary screen, biochemical, flow cytometry, MLPCN library; Botulinum neurotoxin type F light chain protease (Clostridium botulinum); AID 588497, 2011; Multiplex microsphere protease cleavage assay; 0.22% of 360,000 active; inhibition, % at 10 µM; in the data active = inhibition above about 35%, passing the limit was not always enough; inconclusive = no clear call, values can overlap the other calls; note: plate controls were buffer without enzyme for full effect and enzyme alone for no effect
MazF activator = activators of E. coli MazEF toxin-antitoxin RNase, primary screen, biochemical, fluorescence, uHTS | Endoribonuclease toxin MazF (Escherichia coli (strain K12)), P0AE70 | FAM/BHQ RNA-DNA oligo cleavage fluorescence, 5 h | activation, % at 20 µM | 0.32% of 350,000 active | AID 504720, 2011; in the data active = activation above about 50%
Anthrax LF inh2 = Bacillus anthracis LF protease inhibitors, primary screen, biochemical, multiplex microsphere, MLPCN library; Lethal factor (Bacillus anthracis), P15917; multiplex microsphere protease cleavage assay; inhibition, % at 10 µM; 0.12% of 360,000 active; AID 588501, 2011; note: plate controls were buffer without enzyme for full effect and enzyme alone for no effect
Autofluor counter = counter-screen for toxin protease inhibitors: compound fluorescence; compound autofluorescence counterscreen, microsphere flow cytometry; active compounds read high; fluorescence intensity (concentration not given with the values); 3.1% of 360,000 active; AID 624483; in the data active = fluorescence intensity above about 16000; inconclusive = no clear call, values can overlap the other calls
Vc quorum ag = inducers of Vibrio cholerae quorum light production without autoinducers, primary screen, BH1578 luxS cqsA deficient, single point; 0.16% of 350,000 active; AID 588436, 2011; activation, % at 18.7 µM; V. cholerae BH1578 lux reporter, luminescence, 6 h; in the data active = activation mostly above about 9.7%, no sharp cut-off; inconclusive = no clear call, values can overlap the other calls; inactive = mostly below about 3.7%
* = called active by the depositor; i = inactive; ? = inconclusive; / = no result given. Cut-off read from the data, not from the text of the source, unless noted: active = inhibition above about 30%; inconclusive = no clear call, values can overlap the other calls; inactive = below that.

SMILES | BoNT-A LC inh2 | BoNT F protease | MazF activator | Anthrax LF inh2 | Autofluor counter | Vc quorum ag
O=C(COc1ccc([N+](=O)[O-])cc1Cl)N(C1CCCCC1)C1CCS(=O)(=O)C1 (centres undefined) | 4.4 | -1.1 | 1.2 | 1.7 | ? | -0.5
CCOc1ccc(NC(=O)C2CCN(C(=O)NCc3ccccc3)CC2)cc1 | 1.6 | 0.1 | 2.1 | -1.9 | 22864* | -5.9
COCCNC(=S)N/N=C/c1ccc(-c2ccc([N+](=O)[O-])cc2)o1 | 3.4 | -7.5 | -9.7 | 6.4 | ? | i
O=C1NN=C2CCCCCCC12 (centres undefined) | -0.7 | -15.0 | 3.1 | -6.1 | 2854 | -4.8
CCc1nc2c(OCc3cccc(OC)c3)cccn2c1N(C)C(=O)c1ccc(OC)cc1 | -0.2 | -6.0 | / | -4.8 | 3711 | -0.6
CCC(Sc1ncccc1C(=O)OCCN1CCCC1=O)C(=O)NCc1ccco1 (centres undefined) | 6.5 | 8.4 | 3.6 | -6.6 | 20951* | -0.1
Cc1oc(C)c2c(=O)ccc3c(c12)OC(N)=C(C#N)C3c1ccccc1 (centres undefined) | 3.4 | -17.2 | 105.5* | 3.1 | 4865 | -0.5
COc1ccc(S(=O)(=O)N(CC(=O)NCC2CCCO2)Cc2ccccc2)cc1 (centres undefined) | 0.2 | -2.2 | 7.2 | -0.3 | 5916 | -0.3
Cc1cc(C)n2nc(C(=O)Nc3ccc(S(=O)(=O)N(C)C)cc3)nc2n1 | -1.5 | -12.2 | 5.3 | -6.1 | 4802 | -2.4
O=C(CSc1ncnc2c1cnn2-c1ccccc1)NCC1CCCO1 (centres undefined) | -0.2 | -10.8 | 0.2 | -3.3 | 5382 | -1.5
CCOC(=O)CCC(=O)NCc1ccc2c(c1)cc(C)n2C | 14.8 | 11.6 | 1.2 | 20.8 | 18146* | -0.2
COc1ccc(N=C2C(=O)Nc3ccccc32)cc1 | -0.2 | 0.9 | -1.5 | -2.5 | 22766* | -2.6
CCCCCc1nc2ccccc2c(=O)n1-c1ccc(Cl)cc1[N+](=O)[O-] | -2.7 | -6.0 | -0.4 | -0.5 | 23302* | 0.7
Cc1ccc(CNC(=O)C2CCCCC2C(=O)O)cc1 (centres undefined) | ? | 1.1 | 1.0 | -7.4 | 21599* | 1.7
Cn1ncc(Br)c1C(=O)Nc1c(F)c(F)cc(F)c1F | ? | -1.3 | -5.2 | -1.0 | 21682* | i
CCOC(=O)c1sc(NC(=O)CSc2n[nH]c(-c3ccc(Cl)cc3Cl)n2)c(C#N)c1C | ? | -2.2 | 0.9 | 0.2 | 23279* | i
CCN(CC)C(=O)CSCc1cnn(-c2ccccc2)c1-n1cccc1 | ? | -3.5 | -3.6 | -7.2 | 22480* | i
CCOc1ccccc1C1C(C#N)=C(N)Oc2cc(N)ccc21 (centres undefined) | 3.1 | 0.5 | 7.3 | -7.0 | 21823* | -0.2
CCN(C[C@H]1N[C@@](CC)(C(=O)OC)[C@H]2C(=O)N(C)C(=O)[C@@H]12)S(=O)(=O)c1ccc(C(F)(F)F)cc1 | 0.2 | -3.7 | 6.7 | -19.9 | 3719 | i
COCCN(Cc1cn(C)nc1-c1ccc(Oc2ccccc2)cc1)C(C)C | -6.9 | ? | -14.2 | -19.3 | 4079 | -0.2
COC(=O)c1ccc(NC(=O)CN(C)S(=O)(=O)c2ccc(OC)c(C)c2)cc1 | -3.7 | -8.4 | -0.5 | -4.3 | 24716* | 2.7
COc1ccc(S(=O)(=O)N2CCC(C(=O)NC3(C)CCS(=O)(=O)C3)CC2)cc1OC (centres undefined) | -3.5 | -12.5 | 1.5 | 7.3 | 4920 | -0.8
CCC(=O)Oc1c(C(=O)CC)cc2c(C)cc(=O)oc2c1C | 1.0 | 12.6 | -4.2 | -0.4 | 7504 | -0.3
O=C(COC(=O)Cc1ccc(S(=O)(=O)N2CCOCC2)s1)Nc1ccccc1 | -0.2 | -9.4 | -14.3 | -5.0 | 3971 | i
COc1ccc(CNCCC2(O)CC(C)N(C)CC2C)cc1OC (centres undefined) | -4.1 | ? | 5.6 | 6.1 | 3229 | 0.7
COC(=O)CSc1nnc(C)n1-c1cccc(C#N)c1 | -5.8 | -6.6 | 0.8 | -0.9 | 17539* | i
